These results are taken from PubChem BioAssay (NCI).

Common to all, as to assay: NCI-60 one-dose screen, 48 h (100 = growth as untreated, 0 = no growth, -100 = all killed)
Common to all, as to details: 10 µM unless noted

Test [1] concerns HCT-15 colon.
Test [2] concerns HT29 colon.
For test [3], the system named is SNB-75 CNS.
The subject of test [4] is SNB-19 CNS.
Test [5] has as its system U251 CNS.
For test [6], the system named is PC-3 prostate.
Test [7] has as its system SK-MEL-5 melanoma.
Test [8] concerns UACC-62 melanoma.
Test [9] deals with LOX IMVI melanoma.
Test [10] has as its system SK-MEL-28 melanoma.
For test [11], the system named is SK-MEL-2 melanoma.
In test [12] the test system is EKVX NSCLC.
Test [13] has as its system SN12C renal.
The subject of test [14] is UO-31 renal.
The subject of test [15] is TK-10 renal.
The test system of test [16] is ACHN renal.
Test [17] has as its system CAKI-1 renal.
In test [18] the test system is A498 renal.
The subject of test [19] is CCRF-CEM leukemia.
In test [20] the test system is MOLT-4 leukemia.

SMILES strings stand for the structures. Several values for one entry are separate records, joined by “and”; a condition that tells them apart may be missing. Equal entries are not always repeated. About 83,000 compounds went through this panel and 20% of them were active in at least one assay; those are over-represented in the sample as a whole.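 Negative percent growth values reflect cell death: -40 means 40% of the cells present at the start died, and -100 means all died.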 Unmarked numbers belong to inactive results. Activity calls are given as the source filed them. How the source made its calls: active means growth percent below 10; inactive means the rest.

As to `COc1ccc(S(=O)(=O)Nc2cc(Sc3cccc4cccnc34)c(O)c3ccccc23)cc1`, the growth in test [1] was 10.9%; in test [2] it was -37.8% (active); in [3], 62.5%; in [4], 43%; in [5], 4.81% (active); in test [6], 26.3%. Moreover, the growth in test [7] is -32.7% (active); in test [8], -28.1% (active); in test [9], -55.8% (active); in test [10], -2.3% (active); in test [11], 5.09% (active); in [12] it was 36.7%. In addition, the growth in test [13] is 17.2%; in test [14], 27.4%; in [15], 23.4%; in test [16], 7.43% (active); in test [17], 20%; in [18], 65.2%. The growth in test [19] is 13.4%; in test [20], -4.51% (active).
`COc1cc(NC2CCCCC2O)c2nc(-c3ccc(Cl)cc3)ccc2c1` (stereo not given): the growth in [1] was 49.6% and 62.8%; in test [2] it was 54.2% and 67.9%; in [3], 82% and 103%; in test [4], 83.4% and 93.6%; in test [5], 56.8% and 68.8%; in [6], 70.1%. Moreover, the growth was 96.6% and 98.1% in test [7]; 83.7% and 94.7% in [8]; 41.4% and 77% in test [9]; 94.2% and 96.7% in test [10]; 91.5% and 80.4% in test [11]; 78.3% and 94.4% in [12]. The growth was 80.1% and 103% in test [13]; 71.1% and 86.8% in [14]; 82.2% and 125% in test [15]; 84.4% and 87.5% in [16]; 46.9% and 61.3% in test [17]; 101% in [18]. Also, the growth in test [19] was 53.7% and 40.2%; in [20], 33.4%.
Turning to `CC(Sc1ccccc1)C(=O)O` (stereo not given), the growth was 100% in test [1]; 99.3% in test [2]; 91.6% in test [3]; 94.5% in test [4]; 91.1% in test [5]; 103% in test [6]. Further, the growth in test [7] is 106%; in test [8], 94.5%; in [9] it was 95.6%; in test [10], 106%; in [11], 116%; in test [12] it was 94.2%. The growth is 103% in [13]; 94.9% in test [14]; 102% in test [15]; 104% in test [16]; 76.5% in test [17]; 88.7% in test [18]. Besides, the growth in [19] was 93.9%; in test [20] it was 141%.
Consider `O=C1c2cccc3cccc(c23)C(=O)N1N1C(=O)c2cccc3c(N4CCNCC4)ccc(c23)C1=O`, for which the growth was 50.6% in test [1]; 87.3% in [2]; 92.2% in test [3]; 88.5% in test [4]; 86.3% in [5]; 85.1% in test [6]. Further, the growth in test [7] is 92.8%; in [8], 95.7%; in test [9] it was 86.5%; in [10] it was 109%; in test [11], 101%; in [12], 97.9%. For the same molecule, the growth is 89.8% in [13]; 71.6% in test [14]; 113% in [15]; 87.8% in test [16]; 92.4% in test [17]; 75.1% in test [18]. Also, the figures for the growth in test [19] and in test [20] were 19.5% and 61.5%, respectively.
As for `CN1CCCc2cc(/C=C3\SC(=S)N(C(Cc4ccc(O)cc4)C(=O)O)C3=O)ccc21` (stereo not given), the growth in test [1] is 101%; in [2], 110%; in test [3], 89.9%; in [4] it was 92.2%; in [5] it was 94.7%; in test [6] it was 101%. The growth was 100% in [7]; 93.6% in [8]; 93.8% in test [9]; 113% in test [10]; 103% in [11]; 91.6% in test [12]. Moreover, the growth in [13] was 93.3%; in [14] it was 79.7%; in [15], 102%; in test [16] it was 103%; in test [17] it was 89%; in test [18], 87.8%. In addition, the growth in [19] was 106%; in test [20] it was 103%.
For `CN(C)CC1(C)Cc2ccsc2C1O` (stereo not given), the growth in test [1] was 108% and 105%; in test [2], 104% and 99.1%; in test [3] it was 110% and 101%; in test [4], 108% and 106%; in test [5] it was 112% and 103%; in [6], 98.2% and 100%. The growth in test [7] is 110% and 107%; in test [8], 109% and 112%; in [9], 97.3% and 102%; in test [10], 120% and 126%; in [11], 108% and 110%; in [12] it was 103% and 92.3%. Besides, the growth was 110% and 111% in [13]; 94.2% and 87.3% in test [14]; 105% and 94.1% in test [15]; 99.6% and 106% in test [16]; 106% and 103% in [17]; 97.9% and 95.5% in [18]. In addition, the growth in [19] was 94.8%; in test [20], 99.9% and 86.4%.
